According to ChEMBL document CHEMBL3988442, “University of Dundee, Small-Polar-MMV Screening Library” (2021):
Screen size: about 38,000 compounds; about 1,200 (3.2%) showed an effect of 50% or more. The median lay at about -58%. The sample holds strong results, similar compounds and a random draw of the others, so the mix is not that of the screen.

System: Plasmodium falciparum
Test: Calibr Malaria Delayed Death Assay SOP
Assay type: functional, organism-based
Parameters: scale not given: in the data most compounds retested in dose-response had high values
Details: concentration 4.99e-06 (unit not given; other assays of the set use mol/L)

| Compound | Percent Effect |
| --- | --- |
| COCCn1ccnc1CN1CCc2[nH]cnc2C1c1ccccn1 (configuration not stated) | -16.31% |
| CC1CN(c2ncccc2C(=O)N[C@@H]2CCCc3ccccc32)CCN1 (some centres not stated) | 43.77% |
| CN1C[C@H]2N(c3ncccn3)CCC[C@@]2(C(=O)NCC2CC2)C1.O=C(O)C(F)(F)F | -55.87% |
| CN(Cc1ccccc1)CC(C)(C)NC(=O)c1ccon1 | -38.2% |
| CCN(CC)CCNS(=O)(=O)c1cccc(CSC)c1 | 83.08% |
| COc1cnc(N2CC(N3CCOCC3)C2)nc1-c1ccnn1C | 75.52% |
| CC(NCC1CCN(CCO)CC1)c1ccc(F)c(Cl)c1 (configuration not stated) | 83.31% |
| O=C(Cc1ccc(F)cc1)NCC1CCN(Cc2ccsc2)CC1 | 35.08% |
| Cc1cccc(CS(=O)(=O)NCC(O)Cc2ccccc2)c1 (configuration not stated) | -12.6% |
| C[C@]1(O)CN(Cc2cscn2)CC[C@@H]1Oc1cccc(F)c1 | -10.93% |
| Cc1c(C(C)N)cnn1-c1cccc2ccccc12 (configuration not stated) | 74.08% |
| CC(=O)NCCNC(=O)CN1CCCC1c1c(C)nn(C)c1C (configuration not stated) | -114% |
| O=C(NCCCN1CCCC1=O)c1nc(-c2ccc3cc[nH]c3c2)no1 | -52.39% |
| CC(C)n1cc(N2CC(C(=O)N3CCN(C)CC3)CC2=O)cn1 (configuration not stated) | -61.38% |
| Cc1cnc(NC(=O)c2ccc(-n3ncc(C#N)c3N)cc2)s1 | -56.37% |
| CN(C(=O)CN1CCCC1Cc1ccccc1)c1ccccc1 (configuration not stated) | 20.57% |
| CC(C)[C@H](N)C(=O)N1CCSc2ccccc2C1.Cl | 73.25% |
| O=C(CO)N1CCC(F)(F)C2(CCN(c3ccccc3)C2)C1.O=C(O)C(F)(F)F (configuration not stated) | -34.49% |
| CN1CCN(Cc2ccccc2CNC(=O)c2ccc(Br)cc2)CC1 | 45.05% |
| COCC1c2c(cnn2CC2CC2)CCN1Cc1cc(C)on1.O=C(O)C(F)(F)F.O=C(O)C(F)(F)F (configuration not stated) | -52.73% |
| COc1ccc2c(c1)C(NCCc1ccccn1)CCCO2 (configuration not stated) | 57.17% |
| COc1ccc2[nH]cc(-c3ccnc(N4CCC(C)CC4)n3)c2c1 | -185.2% |
| COc1ccccc1N1CCC(N2CCOCC(CO)C2)CC1 (configuration not stated) | 27.34% |

| Compound | Percent Effect |
| --- | --- |
| CC(C)c1cc(NC(=O)CN2CCC(N3CCCCC3)CC2)on1 | -41.68% |
| O=c1[nH]nc2c(S(=O)(=O)N3CCOCC3)cccn12 | -183.8% |
| COc1ccccc1C1(CNc2ncc(S(N)(=O)=O)s2)CC1 | -83.98% |
| Cc1nc(C(=O)N(C)CC2CC2)nn1-c1ccccc1C(C)C | -82.1% |
| CCc1[nH]c2c(CNc3cncc(C(=O)N(C)C)n3)cc(F)cc2c1C | -100.3% |
| Cc1nc(CN2CCCC2Cn2ccnc2C(C)C)nc2ccccc12 (configuration not stated) | 77.09% |
| O=C(O)C(F)(F)F.c1cncc(N2CCC3(CCCN(c4ccncc4)C3)CC2)c1 | 46.04% |
| O=C(CN1CCc2cncnc2C1)NCCOc1cccc(Cl)c1 | -29.73% |
| CC(C)n1nnnc1-c1ccc(NC(=O)N(C)CCN(C)C)cc1F | -66.24% |
| CC(C)NC(=O)CN1CCCNCC1 | -82.69% |
| Cc1nc(C2CCCN2C(=O)CCCn2cncn2)no1 (configuration not stated) | -14.54% |
| CC(C)COCCNC1CCN(c2ccccn2)CC1 | 60.11% |
| CN1CCCCCC1C(=O)N1CCCN(c2ccccc2)CC1 (configuration not stated) | 60.61% |
| Cc1nn(C)c(Cl)c1C1CCCN1C(=O)c1cccn1C (configuration not stated) | -34.06% |
| Cc1noc(C)c1CS(=O)(=O)CC(=O)N(C)Cc1cccc(F)c1 | -32.62% |
| O=C(O)C(F)(F)F.O=C(O)[C@]12CCCN(Cc3ccsc3)C[C@H]1CN(c1ncccn1)C2 | -238.9% |
| Cc1ccc2c(c1)C(NC(=O)N(C)C)CC21CCN(C)CC1.O=C(O)C(F)(F)F (configuration not stated) | -16.75% |
| Cc1cc(CN2CCN(c3ccnc(-c4ccccc4)n3)CC2)no1 | -117.2% |
| O=C(CCc1ccsc1)NCC1CCN(Cc2cccs2)CC1 | 58% |
| O=C(C1CCOCC1)N1CCC2(CC1)CN(c1ccsc1)C(=O)CO2 | -132.3% |
| CC(CNS(=O)(=O)c1cccc(Cl)c1)N1CCN(C)CC1 (configuration not stated) | 77.12% |
| O=C(C1CNCCO1)N1CCC(c2cc(N3CCCC3)ncn2)CC1 (configuration not stated) | -72.24% |
| Cc1noc(C)c1CN1CC[C@H]2OCC[C@@]2(C(=O)NCC2CC2)C1.O=C(O)C(F)(F)F | -150.6% |

| Compound | Percent Effect |
| --- | --- |
| CCC(c1ccc(F)cc1)S(=O)(=O)CCO (configuration not stated) | -152% |
| O=C(CN1CCOc2ccc(Cl)cc21)NCCCn1ccnc1 | -34.55% |
| COc1ccc(CN2CCC3(CCCN(c4ncc(F)cn4)C3)C2)cc1.O=C(O)C(F)(F)F (configuration not stated) | 86.34% |
| NC(=O)CN1CC2(CCC1=O)CCN(C(=O)c1ccccc1F)CC2 | -172.5% |
| CS(=O)(=O)NC(=O)c1nnn(-c2cccc(F)c2)c1C1CC1 | -54.99% |
| COc1cccc(CN2CCC3(CCN(c4ncc(F)cn4)CC3)C2)c1.O=C(O)C(F)(F)F | -47.02% |
| Cc1cccc(C)c1OC1CN(C(=O)C2CCN(C(=O)N(C)C)CC2)C1 | -10.34% |
| CCN(CCN1CCOCC1)C(=O)c1cccnc1 | -63.54% |
| Cc1nc(CN2CCCn3c(nc(Cn4cncn4)cc3=O)C2)cs1.O=C(O)C(F)(F)F | -37.93% |
| Cc1ccccc1CNCC(O)c1ccc(OC(C)C)cc1 (configuration not stated) | 92.11% |
| CCCc1cnc(C)nc1N1CCC(Cc2ccc(CO)cc2)C1 (configuration not stated) | -3.438% |
| CNC(=O)c1ccc2c(c1)C1(CCN(CC3CC3)CC1)C(=O)N2.O=C(O)C(F)(F)F | -45% |
| CC(c1ccc(F)c(F)c1)N1CCN(Cc2nccn2C)CC1 (configuration not stated) | -18.79% |
| CCS(=O)(=O)N1CCc2ccc(NC(=O)Nc3cccc(C)c3)cc21 | -42.73% |
| Cc1csc2ncc(-c3ccnc(N4CCC[C@@H]4CO)n3)c(=O)n12 | -191.9% |
| CCOc1cccc(CNC(=O)c2cnn(CC)c2C(F)(F)F)c1 | -100.3% |
| OCCN1CCN(Cc2cc(Cl)cc3cccnc23)CC1 | -35.44% |
| CCC(NCc1ccccc1C)c1ccccc1OCC(=O)NC (configuration not stated) | 78.75% |
| Cc1cnn(CCNCc2nccn2Cc2ccccc2)c1 | 81.96% |
| COCCC1(CNC(=O)Nc2ccc(-n3nccn3)cc2)CCC1 | -17.2% |
| Cc1ccc(OCCCC(=O)NC(C)c2nnc3n2CCC3)cc1 (configuration not stated) | -64.5% |
